Among all 16,000 compounds or so, about 5,800 (36%) were called active. About 23% were inconclusive and are not listed. The list shows a part of the results. Unmarked numbers belong to inactive results. Calls come from the whole dose curve; as a rule, active = well fitted curve in the direction sought with a large enough effect; inconclusive = small, poorly fitted or top-dose-only effect, or effect the other way; inactive = no such curve, though single readings can be large or run the other way.
% is set by controls: 0 for no effect and ±100 for the full control effect.

Sequence of Cytochrome P450 2C19 (Homo sapiens) (P33261 whole entry, looked up): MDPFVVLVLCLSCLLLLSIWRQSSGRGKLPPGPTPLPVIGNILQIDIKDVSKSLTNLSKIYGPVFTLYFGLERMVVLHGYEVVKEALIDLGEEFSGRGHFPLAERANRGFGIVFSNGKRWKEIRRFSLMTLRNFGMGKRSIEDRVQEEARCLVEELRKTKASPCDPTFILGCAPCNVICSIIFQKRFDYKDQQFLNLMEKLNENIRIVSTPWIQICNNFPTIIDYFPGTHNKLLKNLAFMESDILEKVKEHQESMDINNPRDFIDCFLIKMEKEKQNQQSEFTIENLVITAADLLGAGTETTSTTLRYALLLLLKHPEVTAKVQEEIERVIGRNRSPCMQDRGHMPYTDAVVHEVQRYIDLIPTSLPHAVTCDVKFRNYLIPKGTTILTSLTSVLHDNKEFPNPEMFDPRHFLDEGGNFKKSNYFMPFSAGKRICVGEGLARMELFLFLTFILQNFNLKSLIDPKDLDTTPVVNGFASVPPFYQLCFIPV

The assay has as its target Cytochrome P450 2C19 (Homo sapiens) (UniProt P33261). As to the kind of experiment: Cytochrome panel assay with activity outcomes. The conditions noted are these: recombinant CYP, pro-luciferin dealkylation, luminescence, p450-cyp2c19; series mostly up to 57.1 µM; activity, negative = inhibition: at the top concentration.
One may read the AC50 as the midpoint of the concentration-response curve, whichever way the signal moves. As to `CC(C)(C)c1nc(SCC(=O)Nc2ccc(N3CCOCC3)cc2)c2ccccc2n1`, the half-maximal activity concentration (AC50) is 10 µM (active). As to `CCc1cc(C(=O)OC)c(NC(=O)CCCC(=O)O)s1`, the “activity, negative = inhibition” value was -16.5%. Take `COc1cccc(C2=NOC(C(=O)Nc3cccnc3)C2)c1` (stereo not drawn): the AC50 was 10 µM (active). `COc1ccc2oc(-c3ccc(C)c(NC(=O)CSc4ccc(Cl)cc4)c3)nc2c1`: the AC50 was 0.562 µM (active).

With `COc1ccc(C(=O)Nc2cc(OC)cc(OC)c2)cc1`, the AC50 was 2.51 µM (active). Take `O=C(CSc1nnc(-c2ccco2)n1-c1ccccc1)NCc1ccco1`: the AC50 was 8.91 µM (active).

With `O=C1C(Cl)=C(Sc2nnc3c4ccccc4c4ccccc4c3n2)C(=O)c2ccccc21`, the AC50 is 1.58 µM (active).

Turning to `C[C@]1(c2ccccc2)O[C@@H]2C[C@@H]3[C@@H]4CCC5=CC(=O)C=C[C@@]5(C)[C@]4(F)[C@H](O)C[C@]3(C)[C@@]2(C(=O)CO)O1`, the activity, negative = inhibition was -7.02% [at 11.4 µM]. For the molecule `C/C(=N\NC(=O)c1[nH]c2c([N+](=O)[O-])cc(C)cc2c1-c1ccccc1)c1cccnc1`, the AC50 is 4.47 µM (active). `Cc1noc(C)c1C(=O)N1CCC[C@@]2(CCN(c3ncccn3)C2)C1`: the “activity, negative = inhibition” value is -14%. Turning to `c1ccc(CCNCc2ccco2)nc1`, the activity, negative = inhibition is -13.9% [at 11.4 µM]. Still for that read-out and setting: then `COC(=O)[C@@]1(Cc2ccc(OC)cc2)[C@@H]2[C@@H](CC(=O)[C@H]2CC(=O)C(=O)N(C)C)CN1C(=O)c1ccccc1`, with -29.2%. `Cc1cccc(C)c1OC1(c2ccccc2)OC(=O)c2ccccc21` (stereo not drawn): the AC50 is 0.251 µM (active). Take `Clc1ccc(COn2c(-c3ccccc3)nc3ccccc32)cc1`: the AC50 was 0.141 µM (active). Same read-out and setting: then `CC(C)Oc1ccc(C(=O)Nc2ccc(NC(=O)c3ccco3)c(Cl)c2)cc1`, with 3.98 µM (active). Still for that read-out and setting: then `CCN(CC)c1ccc(NC(=O)c2cnn(CC)c2)cc1`, with 28.2 µM (active). On to `CC(=O)Nc1ccc(S(=O)(=O)N2CCN(c3nc(NC4CCCC4)c4ccccc4n3)CC2)cc1`, for which the AC50 was 7.08 µM (active).

As for `COCCn1c(=O)c(-c2cc(F)cc(F)c2)nc2cnc(N3CCOCC3)nc21`, the “activity, negative = inhibition” value is 12.7%. In the case of `O=C(Nc1ccc(Br)cc1)C1CCC(=O)N1Cc1ccccc1Cl` (stereo not drawn), the AC50 was 0.631 µM (active).

Take `O=C(CSc1nc2ccccc2[nH]1)Nc1c(F)cccc1F`: the AC50 was 8.91 µM (active). Take `COc1cc(/C=C/C(=O)O)cc(S(=O)(=O)NCCCO)c1OC`: the “activity, negative = inhibition” value was 5.71%.

For `CNC(C)c1cc(OC)ccc1OC` (stereo not drawn), the “activity, negative = inhibition” value was -11.9%.

For the molecule `O=C(O)c1cc(C(=O)C(=O)c2cc(C(=O)O)c(O)c3ccccc23)c2ccccc2c1O`, the “activity, negative = inhibition” value is -29.3% [at 11.4 µM].

On to `COc1ccc(-c2nc3cnc(Nc4cccc(OC)c4)nc3n(Cc3cccs3)c2=O)cc1`, for which the “activity, negative = inhibition” value was 28.8%. Still for that read-out and setting: the value for `CN(CCC(=O)O)S(=O)(=O)c1ccccc1` was -21.5% [at 11.4 µM]. For the molecule `CNC(=S)NNC(=O)COc1ccccc1C`, the “activity, negative = inhibition” value was -29%. Consider `CO[C@H]1COC(=O)[C@H](C)NC(=O)C/C=C\[C@@H](C)[C@@H](NS(=O)(=O)c2ccc(C)cc2)COC(=O)C/C=C\[C@@H]1C`, for which the activity, negative = inhibition was 24.1% [at 11.4 µM]. Consider `COCc1cc(=O)[nH]c2cc(NC(=O)C(F)(F)F)c(C)cc12`, for which the “activity, negative = inhibition” value is -32.6%.

(Values after PubChem BioAssay AID1851 (National Center for Advancing Translational Sciences (NCATS), 2009).)
